Data taken from PMC4552634, “A New Set of Chemical Starting Points with Plasmodium falciparum Transmission-Blocking Potential for Antimalarial Drug Discovery” (PLoS ONE, 2015).
Where two headings read alike, the source gives them in different places. The campaign covered roughly 13,000 compounds. About 3,200 (25%) showed an effect of 50% or more. Some of the results follow.

Test system: P. falciparum stage V gametocytes
Parameters: BacTiter-Glo ATP luminescence viability of purified stage V gametocytes in 384-well plates, per cent inhibition versus DMSO
Conditions: 48 h, 5 µM, inhibitor

In the case of `CC(=O)Nc1ccc(S(=O)(=O)Nc2c(C)cc(Cc3cnc(N)nc3N)cc2C)cc1` [TCMDC-137632], the “% Inhibition” value is reported as -8.406%.

With `CCCC(C)Nc1nc(C)cc(N[C@@H](CC(C)C)C(=O)NCc2cccc(F)c2)n1` (some centres unmarked) [TCMDC-134768] the “% Inhibition” value was -55.2%.

For `CN1CCCC(CN2CCN(Cc3ccc(-c4ccc(-c5nc6ccccc6[nH]5)s4)cc3)CC2)C1` (centres unmarked) [TCMDC-133889], the “% Inhibition” value was 85.26%.

In the case of `Cc1ccc(CNC(=O)c2ccc(CN3CCCN(Cc4ccsc4)CC3)cc2)cc1` [TCMDC-136451], the “% Inhibition” value is reported as 11.88%.

With `CCn1ncc2c(NC3CCOCC3)c(CNC(=O)c3ccnn3C)c(C)nc21` [TCMDC-136560] the “% Inhibition” value was 97.63%.

With `CCn1cnc2c(N3CCCCS3(=O)=O)cc(C(=O)N[C@@H](Cc3ccccc3)[C@H](O)CNC3CCOCC3)cc21` [TCMDC-135662] the “% Inhibition” value was 16.67%.

`CCc1ccc(CN2CCC(CNC(=O)c3cc(-c4ccccc4F)cs3)C2)cc1` (stereo not drawn) [TCMDC-134431] was tested, and the “% Inhibition” value was 96.16%.

With `CC1(C)N=C(N)N=C(N)N1OCCCCON1C(N)=NC(N)=NC1(C)C` [TCMDC-131630] the “% Inhibition” value was 2.586%.

In the case of `Cc1cc(C2CCN(CCCCNC(=O)c3ccc(NC(=O)c4ccc(Cl)cc4)cc3)CC2)c(C)cc1OCCN(C)C` [TCMDC-138316], the “% Inhibition” value is reported as 117.2%.

In the case of `NC1=Nc2ccc(Cl)cc2C1(O)c1ccccc1` (stereo not drawn) [TCMDC-123492], the “% Inhibition” value is reported as 3.06%.

`Cc1cccc2[nH]c(-c3cccc(-c4cccc(NC(=O)CC5NC(=O)c6ccccc65)c4)c3)nc12` (centres unmarked) [TCMDC-137093] was tested, and the “% Inhibition” value was 12.03%.

`CN(C)CCOc1cc(NC(=O)Nc2ccc(Oc3ccccc3)cc2)ccc1I` [TCMDC-139113] was tested, and the “% Inhibition” value was -27.54%.

With `COc1ccc(Cl)cc1-c1nc(C(=O)NCCN2CCCCC2)c(C(C)C)s1` [TCMDC-133715] the “% Inhibition” value was 16.92%.

`Cn1nc(-c2ccc(NC(=O)Nc3cc(C(F)(F)F)ccc3F)c(F)c2)c2cnc(NCCCN3CCOCC3)nc21` [TCMDC-141607] was tested, and the “% Inhibition” value was 30.03%.

`c1ccc(Oc2ccc(Nc3nncc4ccccc34)cc2)cc1` [TCMDC-137229] was tested, and the “% Inhibition” value was 25.45%.

In the case of `O=C(/C=C/c1ccc(Cl)c(Cl)c1)NCCCCCN1CCC(NC(=O)c2cc(Cl)ccc2F)CC1` [TCMDC-135870], the “% Inhibition” value is reported as -52.06%.

In the case of `CC(C)COc1ccc(C(O)C(CN2CCCCC2)c2ccccc2)cc1` (stereo not drawn) [TCMDC-124253], the “% Inhibition” value is reported as 31.95%.

For `CC(C)(C)c1cc(/C=C/C(=O)NC2CCC(CN3CCC(c4c[nH]c5ccccc45)CC3)CC2)cc(C(C)(C)C)c1O` (centres unmarked) [TCMDC-139757], the “% Inhibition” value (% Inhibition) was 96.1%.

For `COc1ccc(C(=O)CCC(=O)N(Cc2ccc(-c3ccc(CNCCc4ccc(S(C)(=O)=O)cc4)cn3)cc2)C2CCN(Cc3ccccc3)CC2)cc1F` [TCMDC-141516], the “% Inhibition” value was 12.43%.

In the case of `CCCCCN1CCCC1CNS(=O)(=O)c1cccc(C(=O)Nc2cccc(C(F)(F)F)c2)c1` (centres unmarked) [TCMDC-133686], the “% Inhibition” value is reported as -82.32%.

For `Cc1ccc(NC(=O)c2ccc(CN3CCCN(Cc4cccc(O)c4)CC3)cc2)cc1` [TCMDC-136398], the “% Inhibition” value was -12.68%.

In the case of `O=C(Nc1ccnc(N2CCCN(Cc3cccc(O)c3)CC2)c1)c1ccc(F)cc1` [TCMDC-134961], the “% Inhibition” value is reported as -9.577%.

With `NC1=NC(c2ccccc2)(c2ccccc2)C(=O)N1CC1CCC1` [TCMDC-136775] the “% Inhibition” value was 2.608%.

With `COc1ccc(N2CCN(CCc3ccc(NC(=O)c4ccc([N+](=O)[O-])cc4)cc3)CC2)c(OC)c1` [TCMDC-138185] the “% Inhibition” value was -26.83%.

`Cc1cc(N[C@@H](Cc2ccccc2)C(=O)NCc2cccc(F)c2)nc(NCCCOC(C)C)n1` [TCMDC-134822] was tested, and the “% Inhibition” value was 52.41%.

With `O=C(NCC1CN(Cc2ccc(N3CCCC3)o2)CCCO1)c1ccc2c(c1)OCO2` (centres unmarked) [TCMDC-134852] the “% Inhibition” value was -25.48%.

`O=C(Nc1ccc(Br)cc1)N(CCN1CCOCC1)CC(O)COc1ccc(Cl)c(F)c1` (stereo not drawn) [TCMDC-141493] was tested, and the “% Inhibition” value was -10.57%.

For `CNC(=O)COC(=O)c1c2c(nc3ccccc13)C(=Cc1ccc3c(c1)OCO3)CCC2` [TCMDC-123900], the “% Inhibition” value was 4.246%.

For `Nc1nc(N)c2c(CCc3ccc4ccccc4c3)cccc2n1` [TCMDC-141975], the “% Inhibition” value was -16.21%.

In the case of `Cc1cc(N(C)C)nc(Nc2ccc(NC(=O)c3c(F)cccc3Cl)cc2)n1` [TCMDC-124976], the “% Inhibition” value is reported as 3.565%.

For `CCn1c(O)c(N=NC(=S)N2CCCC2)c2ccccc21` [TCMDC-138077], the “% Inhibition” value was 9.29%.

For `O=C(/C=C/c1ccc(Cl)c(Cl)c1)N1CCC(C(O)CN2CCC(c3c[nH]c4ccccc34)CC2)CC1` (centres unmarked) [TCMDC-134171], the “% Inhibition” value was 19.99%.

In the case of `CC(C)C[C@@H](/C=N/NC(N)=O)NC(=O)[C@H](CC(C)C)NC(=O)[C@H](CC(C)C)NC(=O)OCc1ccccc1` [TCMDC-139049], the “% Inhibition” value is reported as -49.58%.

In the case of `COc1ccc2ccccc2c1CNCCCCCCNCc1c(OC)ccc2ccccc12` [TCMDC-137915], the “% Inhibition” value is reported as 112.9%.

`COc1ccc(CNCc2ccsc2)cc1-c1ccc(S(=O)(=O)NCCN2CCCC2)s1` [TCMDC-132298] was tested, and the “% Inhibition” value was 91.71%.

For `CC(=O)N(C)c1ccc(C(=O)Nc2cccc(-c3cccc(-c4nc5ccc(C(F)(F)F)cc5[nH]4)c3)c2)cc1` [TCMDC-136849], the “% Inhibition” value was -19.52%.

With `Cc1cc(C(=O)Nc2ccc(-c3ccccc3)cc2)no1` [TCMDC-124865] the “% Inhibition” value was 48.28%.

`COc1ccccc1Cn1ccnc1SCC(=O)Nc1cc(C(F)(F)F)ccc1Cl` [TCMDC-124736] was tested, and the “% Inhibition” value was -16.43%.

With `NC(=O)c1sc(-n2cnc3ccccc32)cc1OCc1ccccc1[N+](=O)[O-]` [TCMDC-134488] the “% Inhibition” value was 13.6%.

`COc1cc(Cc2cnc(N)nc2N)ccc1Oc1ccc(N)cc1` [TCMDC-138639] was tested, and the “% Inhibition” value was -31.17%.

In the case of `Cc1onc(-c2ccc(Cl)cc2)c1-c1ccnn1S(=O)(=O)c1ccc(Cl)cc1` [TCMDC-123770], the “% Inhibition” value is reported as 63.51%.

`O=C(Nc1ccccc1)N(Cc1cccc(-c2ccc(CNCCc3ccccc3)cc2)c1)C1CCN(Cc2ccccc2)CC1` [TCMDC-140588] was tested, and the “% Inhibition” value was 106.9%.

`CS(=O)(=O)c1ccc(CCNCc2ccc(-c3ccc(CN(C(=O)c4ccc(Cl)nc4)C4CCN(Cc5ccccc5)CC4)cc3)nc2)cc1` [TCMDC-141519] was tested, and the “% Inhibition” value was 96.79%.

`Cc1ccc2nc(-c3cc(-c4cccc(CCN5CCOCC5)c4)cnc3N)[nH]c2c1` [TCMDC-133136] was tested, and the “% Inhibition” value was -33.78%.

For `N=c1n(Cc2ccccc2)c2ccccc2n1CC(O)c1ccc(Cl)cc1` (centres unmarked) [TCMDC-124078], the “% Inhibition” value was 66.41%.

For `NC(=NCCc1ccccc1Cl)c1ccc2ccccc2c1` [TCMDC-137524], the “% Inhibition” value was -3.713%.

For `CN1CCN(c2cc3c(cc2Cl)CCN3C(=O)Cc2ccc(Cl)c(NC(=O)Nc3cccc([N+](=O)[O-])c3)c2)CC1` [TCMDC-139473], the “% Inhibition” value was -0.749%.

`O=C(Nc1ccc(OC2CCN(Cc3ccccc3)C2)c(Cl)c1)c1ccco1` (centres unmarked) [TCMDC-133971] was tested, and the “% Inhibition” value was 37.01%.

`CC(NC(=O)c1cc(-c2ccccc2)nc2c1cnn2C(C)C)C1CC1` (centres unmarked) [TCMDC-125054] was tested, and the “% Inhibition” value was 5.318%.

`CCCCN(CCCC)CCCN(CCCN(CCCC)CCCC)c1cc(C)nc(Nc2ccc(Br)cc2)n1` [TCMDC-138004] was tested, and the “% Inhibition” value was 92.54%.

For `FC(F)(F)c1ccc2nc(-c3ccc(-c4cccc(CNCc5ccccc5)c4)cc3)[nH]c2c1` [TCMDC-132704], the “% Inhibition” value was 67.94%.

With `O=C(Nc1ccc(Cn2ncc(N3CCCNCC3)c(Cl)c2=O)cc1)Nc1cccc(C(F)(F)F)c1` [TCMDC-141925] the “% Inhibition” value was -42.22%.

`Oc1ccc(Nc2nc(NCc3ccccc3)c3ccccc3n2)cc1` [TCMDC-125641] was tested, and the “% Inhibition” value was -47.6%.

`Cc1cc(Cl)ccc1NC(=O)Nc1ccc2nccc(N3CCN(C)CC3)c2c1` [TCMDC-139357] was tested, and the “% Inhibition” value was 8.372%.

`Nc1c(Cl)cc(C(O)CNCCCCCOCCCc2ccc(O)c3ncccc23)cc1Cl` (centres unmarked) [TCMDC-132088] was tested, and the “% Inhibition” value was 115.2%.

`O=S(=O)(NCCN1CCCC1)c1cccc(-c2ccc(CNC3Cc4ccccc4C3)cc2)c1` [TCMDC-132241] was tested, and the “% Inhibition” value was 96.68%.

In the case of `CCOC(=O)c1cc(=O)c2ccc(OCC#N)cc2o1` [TCMDC-131302], the “% Inhibition” value is reported as 40.87%.

In the case of `CC(C)(C)c1cc(/C=C/C(=O)NC2CCC(CN3CCC(c4c[nH]c5ccccc45)CC3)CC2)cc(C(C)(C)C)c1O` (centres unmarked) [TCMDC-139767], the “% Inhibition” value (% Inhibition) is reported as 105.4%.

For `Cc1ccc(NC(=O)c2cnc(N3CCN(c4ccncc4)CC3)c(Cl)c2)cc1` [TCMDC-134603], the “% Inhibition” value was 7.543%.

`Cc1cnc(NCC2CCCCC2)nc1N[C@@H](CO)C(=O)Nc1ccccc1` [TCMDC-134859] was tested, and the “% Inhibition” value was -15.9%.

`CCOC(=O)COc1cccc(CNc2ccc3nc(N)nc(N)c3c2)c1` [TCMDC-137822] was tested, and the “% Inhibition” value was 100.9%.

In the case of `CC(C)CC(=O)Nc1cc(=O)[nH]c2nc(-c3ccccc3)nn12` [TCMDC-125475], the “% Inhibition” value is reported as 3.79%.
